This note sets out measurements from PubChem BioAssay (EPA / NIEHS).

Results filed as inconclusive are left out. The source made the active and inactive calls. The calls were made as follows: active = hit-call score of the fitted dose curve at least 0.9, where 1 is the maximum; inconclusive = response in the unintended direction; inactive = score below 0.9.

In this assay the target is Cellular tumor antigen p53 (Homo sapiens) (UniProt P04637). Nature of the assay: TOX21_p53_BLA_p2_ratio: Tox21 HCT-116 p53 Agonism Beta-lactamase Assay, Ratio, Phase 2 (AID 2283592). The method, boiled down: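 HCT-116 cells with p53-responsive beta-lactamase reporter, 4000 cells/well, preincubated 5 h, then compound in DMSO (217-fold dilution) for 16 h at 37C. CCF4-AM substrate 2 h at room temperature; 460/530 nm emission ratio fitted upward versus DMSO.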
Cellular tumor antigen p53 (Homo sapiens), sequence (P04637 whole entry, looked up): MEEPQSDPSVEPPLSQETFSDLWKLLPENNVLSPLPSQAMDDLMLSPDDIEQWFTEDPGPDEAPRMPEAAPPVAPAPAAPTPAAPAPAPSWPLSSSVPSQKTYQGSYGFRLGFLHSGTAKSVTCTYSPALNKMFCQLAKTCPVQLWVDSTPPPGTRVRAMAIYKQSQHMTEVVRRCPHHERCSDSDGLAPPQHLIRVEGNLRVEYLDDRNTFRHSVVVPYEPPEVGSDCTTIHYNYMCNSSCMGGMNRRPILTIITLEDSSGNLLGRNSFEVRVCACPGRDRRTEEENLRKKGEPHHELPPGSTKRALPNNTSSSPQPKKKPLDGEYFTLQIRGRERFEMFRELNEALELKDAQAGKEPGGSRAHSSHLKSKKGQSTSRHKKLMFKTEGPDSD
For the molecule `CC(C)(CO)COC(=O)C(C)(C)CO`, the outcome was inactive.

For the molecule `CC(=O)CC(=O)Nc1ccccc1C`, the result was inactive.

On to `C=CCCCCCCCCO`, for which the result was inactive.

For `CCCCOC(=O)C(C)CC` (stereo unspecified), the result was inactive.

For the molecule `O=C1CCCCCCCCCCC1`, the outcome was inactive.

`CCCCCCC=O`: the result was inactive.

Regarding `CCOC(=O)/C=C\C(=O)OCC`, the outcome was inactive.

With `C=CCNCC=C`, the outcome was inactive.

For `O=S(=O)(O)c1ccc(Nc2nc(Nc3ccc(C=Cc4ccc(Nc5nc(Nc6ccc(S(=O)(=O)O)cc6)nc(N(CCO)CCO)n5)cc4S(=O)(=O)O)c(S(=O)(=O)O)c3)nc(N(CCO)CCO)n2)cc1`, the outcome was inactive.

Consider `Oc1ccccc1Cc1ccccc1O`, for which the outcome was inactive.

Take `CCCC/C=C/C=C\C=O`: the outcome was inactive.

Take `CCCCOCC(C)O` (stereo unspecified): the outcome was inactive.

For `CCCCNS(=O)(=O)c1ccc(C)cc1`, the outcome was inactive.

In the case of `C=C(C)C(=O)OCCCCCCCCCCCC`, the outcome was inactive.

`CCCCOCCOC(=O)COc1ccc(Cl)cc1Cl`: the outcome was inactive.

In the case of `CC(=O)OC(C)c1ccccc1` (stereo unspecified), the outcome was inactive.
